An excerpt weighted towards active compounds, which were near 3.6% of everything screened.
3CLpro inhibitor: SARS-CoV 3CLpro protease inhibition. 290,000 tested, 0.14% active. recombinant SARS-CoV 3CLpro, quenched FRET peptide cleavage. P0C6X7. inhibition, % at 6 µM; in the data active = inhibition above about 12%
BJeLR viability: kills HRASV12-expressing BJeLR cells; inhibition, % (concentration not given with the values); BJeLR (HRASV12) viability, CellTiter-Glo ATP luminescence, 48 h; 300,000 tested, 0.17% active; in the data active = inhibition above about 50%; inconclusive = no clear call, values can overlap the other calls
BoNT F protease: blocks Botulinum neurotoxin F light chain protease; Multiplex microsphere protease cleavage assay, flow cytometry; 360,000 tested, 0.22% active; AID 588497; inhibition, % at 10 µM; in the data active = inhibition above about 35%, passing the limit was not always enough; inconclusive = no clear call, values can overlap the other calls
Anthrax LF prot: anthrax lethal factor protease inhibition; inhibition, % at 10 µM; P15917; AID 588501; 360,000 tested, 0.12% active; multiplex microsphere protease cleavage assay, LF
Bead autofluor: flagged as autofluorescent in microsphere protease counterscreen | compound autofluorescence counterscreen, microsphere flow cytometry; stronger effect = higher value | fluorescence intensity (no concentration beside the values) | 360,000 tested, 3.1% active; in the data active = fluorescence intensity above about 16000; inconclusive = no clear call, values can overlap the other calls
BoNT A protease: blocks Botulinum neurotoxin A light chain protease; AID 588499; 360,000 tested, 0.17% active; multiplex microsphere protease substrate cleavage, flow cytometry; inhibition, % at 10 µM
BoNTA LC inh 1: BoNT/A light chain protease inhibition; shares compounds with BoNT F protease; multiplex microsphere protease assay, flow cytometry; inhibition, % at 10 µM; 720 tested, 3% active; in the data active = inhibition above about 32%
BoNT-F LC CP1: blocks botulinum neurotoxin F light chain protease; shares compounds with BoNT F protease; multiplex microsphere protease cleavage assay, flow cytometry; inhibition, % at 10 µM; 720 tested, under 10 active; AID 602140; call rule not given here
LF protease CP1: inhibitors of Bacillus anthracis lethal factor protease. AID 602142. shares compounds with BoNT F protease. inhibition, % at 10 µM. 720 tested, under 10 active. multiplex microsphere protease cleavage assay, LF; call rule not given here
Numbers stand for hits; - = inactive; ? = inconclusive; . = no result given. Cut-off read from the data, not from the text of the source, unless noted: active = inhibition above about 30%; inconclusive = no clear call, values can overlap the other calls; inactive = below that.

SMILES	3CLpro inhibitor	BJeLR viability	BoNT F protease	Anthrax LF prot	Bead autofluor	BoNT A protease	BoNTA LC inh 1	BoNT-F LC CP1	LF protease CP1
CCCCC(=O)Nc1ccccc1C(C)C	-	-	.	.	.	.	.	.	.
COc1cc(OC)cc(-c2ncc3ccccn23)c1	-	-	-	-	-	-	-	-	-
CNc1cc(C)c(C#N)c2nc3ccccc3n12	-	-	-	32	-	-	-	-	-
CCC(=O)Nc1cccc(C(=O)N(Cc2ccccc2)Cc2ccccc2)c1	-	-	44	-	-	-	-	-	-
COc1ccc(C)cc1S(=O)(=O)N1CCCC(N2CCN(c3ccccc3)CC2)C1 (stereo not given)	.	.	-	-	-	-	.	.	.
CC1(C(=O)Nc2ccc(Cl)c(C(F)(F)F)c2)Cc2c(-c3ccc(C(N)=O)cc3)ccnc2O1 (stereo not given)	.	.	-	-	-	-	.	.	.
O=C(NC1CCCC1)c1cnn2c(C(F)(F)F)cc(-c3ccc4c(c3)OCO4)nc12	-	-	-	-	-	-	.	.	.
CCN(CC(=O)Nc1ccc([N+](=O)[O-])cc1OC)CC(=O)NC(C)(C)C	-	-	-	-	-	-	.	.	.
COc1ccccc1N1N=C(c2ccc([N+](=O)[O-])cc2)CC1c1ccccc1 (stereo not given)	-	-	-	-	16503	38	48	-	-
O=C(C[C@H]1C[C@H](C(=O)N2CCCCC2)[C@@]2(CCc3ccccc3)c3[nH]c4cc(-c5ccco5)ccc4c3CCN2C1=O)NCCC1=CCCCC1	.	.	-	-	-	-	.	.	.
CCC(C)(C)n1nnnc1C(C(C)C)N(Cc1ccco1)Cc1cc2cc3c(cc2[nH]c1=O)OCO3 (stereo not given)	-	-	38	-	-	33	-	-	-
Cn1c(=O)c(/C=C/c2ccc(F)cc2)nc2ccccc21	-	-	-	-	-	33	-	-	-
COc1ccc(NS(=O)(=O)c2cccc(C(=O)Nc3cccc(C(=O)O)c3)c2)cc1	-	-	?	-	-	-	-	-	-
COc1ccc(C2(O)CCN(C(=O)NC3CCCCC3)CC2)cc1	-	-	-	-	-	-	.	.	.
CCN(CC)c1ccc(C(=O)NC(=S)N2CCN(Cc3ccc4c(c3)OCO4)CC2)cc1	-	-	51	-	22907	-	-	-	-
Cc1ccc(S(=O)(=O)CC2CSc3nc4ccccc4n32)cc1 (stereo not given)	-	-	-	-	-	-	.	.	.
CC[C@]12c3[nH]c4cc(-c5ccco5)ccc4c3CCN1C(=O)[C@@H](CC(=O)NCc1ccc(OC)c(OC)c1)C[C@@H]2C(=O)N1CCN(C(=O)c2ccco2)CC1	.	.	-	-	-	-	.	.	.
CCOC(=O)C1=C(C)NC(=O)NC1/C(C)=C/c1ccccc1 (stereo not given)	-	-	-	-	-	?	.	.	.
O=C(NC1CCCCC1)C1CC(=O)N(c2ccccc2)C1 (stereo not given)	-	-	-	-	-	-	.	.	.
CC(C)OC(=O)c1c(NC(=O)CCC(=O)O)sc2c1CCCCC2	-	-	-	-	-	-	.	.	.
CC(C(=O)NCc1ccccc1Cl)n1cc([N+](=O)[O-])cn1 (stereo not given)	-	-	38	-	-	-	-	-	-
COc1cccc(-c2ncc3ccccn23)c1	-	-	-	-	-	-	-	-	-
COc1cc(-c2nc(-c3cccc(C)c3)no2)cc(OC)c1OC	-	-	43	-	-	?	-	-	-
FC(F)(F)c1ccc(CNCCc2ccc3c(c2)OCO3)cc1	-	-	71	-	-	-	-	-	-
COC(=O)CCSc1cc([N+](=O)[O-])cc2c1c(C1OCCO1)nn2-c1ccccc1	-	-	-	-	-	33	-	-	-
SMILES	3CLpro inhibitor	BJeLR viability	BoNT F protease	Anthrax LF prot	Bead autofluor	BoNT A protease	BoNTA LC inh 1	BoNT-F LC CP1	LF protease CP1
Cc1cc2oc(=O)c3c(c2cc1OCc1nn[nH]n1)CCCC3	-	-	-	-	-	-	.	.	.
COc1ccc(NC(=O)c2ccccc2N2C(=O)C3C4C=CC(C5CC45)C3C2=O)c(OC)c1 (stereo not given)	-	-	-	-	-	-	.	.	.
O=C1CN(C(=O)c2ccc(Cl)c([N+](=O)[O-])c2)c2ccccc2N1	-	-	-	32	-	-	-	-	-
O=C(O)C1C2C=CC(C2)C1C(=O)N1CCc2ccccc21 (stereo not given)	-	-	39	-	-	-	-	-	-
COc1cc(NC(=O)c2ccc(F)cc2)c(OC)cc1Cl	-	-	-	-	-	-	.	.	.
COC(=O)C1Cc2ccccc2CN1S(=O)(=O)c1ccc(C)cc1 (stereo not given)	-	-	36	-	-	-	-	-	-
CC(C)CN1C(=O)C(NC(=O)C2CC2)(C(F)(F)F)C2=C1CC(C)(C)CC2=O (stereo not given)	-	-	-	-	-	-	.	.	.

Screening results as filed in PubChem BioAssay.
